Screens as filed in PubChem.
IL-1B inflam inh = inhibitors of inflammasome signaling (IL-1 beta secretion) | THP-1 LPS/ATP IL-1B secretion, AlphaLISA, 16 h; stronger effect = lower value | activity change, % at 57.5 µM | 360,000 tested, 4.7% active | AID 743279; in the data active means activity change below about -50%; inconclusive means mostly about -30% to -49%
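Secreted IL-1B measured by AlphaLISA bead assay after 16 h compound exposure of THP-1 cells; compounds (final up to 57.5 uM) added 1 h before LPS (250 ng/mL) and ATP (1.25 mM) stimulation; lower signal means less secretion.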
DT40 TDP1 CPT = DT40-hTDP1 cell growth loss with CPT. AID 686979. Potency, µM (top dose mostly 46.2 µM), without a hit: at the top dose activity change, negative = growth inhibition, hits mostly inhibitors. 420,000 tested, 12% active. chicken DT40 Tdp1-/-;hTDP1 cells + 20 nM CPT, ATP luminescence, 48 h; further: potency means the concentration at half of the fitted maximal effect; nearly all actives have a fitted effect of over 55% in size
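Chicken DT40 Tdp1-/- cells stably complemented with human TDP1 were seeded at 400 cells/well in medium containing 20 nM camptothecin, exposed to pin-transferred compounds, and grown at 37 °C for at least 48 hr. Viability was read as ATP luminescence.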
TDP1 cell noCPT = qHTS for Inhibitors of human tyrosyl-DNA phosphodiesterase 1 (TDP1): qHTS in cells in absence of CPT | 420,000 tested, 15% active | DT40 Tdp1-/- hTDP1 cells, no CPT, ATP luminescence, 48 h | Potency, µM (top dose mostly 46.2 µM), for the others: top-dose activity change, negative = growth inhibition, most hits filed as inhibitors | AID 686978, 2013; further: potency means the concentration at half of the fitted maximal effect; nearly all actives have a fitted effect of over 55% in size
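Readout: luminescence from CellTiter-Glo after 30 min in the dark at RT. Cells: DT40 Tdp1-/- with stable hTDP1, 400/well. Exposure: compounds alone, ≥48 hr, 37 °C.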
HT1080-NT tox = kills 2HG-producing HT-1080-NT fibrosarcoma cells; HT-1080-NT fibrosarcoma viability, CellTiter-Glo ATP luminescence, 48 h; Potency, µM (series often up to 46.1 µM), without a hit: top-dose activity, negative = less viability, usual class: cytotoxic; 360,000 tested, 1.6% active; AID 686970;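 further: NT is the 2HG producing partner of a matched IDH1 knockdown line; potency means the concentration at half of the fitted maximal effect; 0% = DMSO-treated cells and -100% = media-only wells without cells; nearly all actives have a fitted effect of over 55% in size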
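Viability by CellTiter-Glo luminescence after 48 h compound exposure at 37C of HT-1080-NT cells (750/well, RPMI, 5% FBS). % activity scaled between DMSO wells and medium-only wells, then curve-fitted and categorized by curve class.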
HT1080 IDH1KD tx = kills HT-1080 cells with IDH1 knockdown | HT-1080 IDH1 knockdown viability, ATP luminescence, 48 h | AID 686971 | 360,000 tested, 2% active | Potency, µM (doses to about 46.1 µM), without a hit: at the highest dose activity, negative = toxicity, hits mostly cytotoxic;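 further: potency means the concentration at half of the fitted maximal effect; 0% = DMSO wells and -100% = cell-free medium wells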
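Cytotoxicity counter-line: IDH1KD HT-1080, 48 h, CellTiter-Glo. Curves classed by r2, magnitude and activity.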
* hit, by the source's call; ? = inconclusive; . = no result given. Rows were chosen to be rich in hits. Some 19% of all compounds tested hit in one or more screens of this group. Unless noted, the call rests on the fitted dose curve; in most records, active means well fitted curve in the direction sought with a large enough effect; inconclusive means small, poorly fitted or top-dose-only effect, or another doubt; inactive means no such curve, though single readings can be large; an effect the other way counts as inactive or inconclusive. Unless noted, on the % scale 0 is the no-effect control and ±100 the full control effect.

SMILES	IL-1B inflam inh	DT40 TDP1 CPT	TDP1 cell noCPT	HT1080-NT tox	HT1080 IDH1KD tx
O=C(NCc1ccccc1)c1cccnc1N1CCOCC1	2	-22%	1%	3%	0%
CCOC(=O)C1CCN(C(=O)CC(C)c2ccccc2)CC1 (stereo not given)	1	18µM*	?	0%	3%
C=CCNC(=S)NNc1nc2c(c(=O)[nH]1)C1(CCCCC1)Cc1ccccc1-2	-3	?	7%	-13%	-30%
CCc1ccc2oc(C(=O)Nc3sc4c(c3C(=O)NC)CCCC4)cc(=O)c2c1	.	-1%	7%	.	.
CCC(C)NC(=O)Cn1cnc2sc(C)c(S(=O)(=O)N3CCCCC3)c2c1=O (stereo not given)	8	-5%	-10%	15%	11%
CN(CC(=O)Nc1ccc(OC(F)(F)F)cc1)C(=O)/C=C/c1cc2c(cc1[N+](=O)[O-])OCO2	7	-21%	-2%	-19%	-3%
FC(F)(F)c1nc(N2CCCC2)ncc1-c1nnnn1-c1ccc(Cl)cc1	-17	21µM*	18µM*	-21%	?
CCc1ccc(NC(=O)[C@H](C)NC(=O)C2CCN(C(=O)[C@@H](N)Cc3ccccc3)CC2)cc1	-6	?	16µM*	0%	-10%
COc1ccccc1NS(=O)(=O)c1cc(NC(=O)c2ccncc2)ccc1N1CCCC1	-25	?	21µM*	-12%	-10%
CCOc1ccc(S(=O)(=O)Nc2cccc(C(=O)NCC(c3ccccc3)N(C)C)c2)cc1 (stereo not given)	-17	23µM*	18µM*	-14%	-12%
CN(C)c1ncc2ncc(=O)n(C)c2n1	.	1%	-28%	.	.
S=c1sc2ccccc2n1CCc1ccncc1	-12	?	-27%	0%	9%
COc1ccc(CN2CCN(Cc3ccc(C(F)(F)F)cc3)CC2)c(OC)c1	-24	21µM*	15µM*	-13%	-14%
COc1ccc(OC)c(/C=N/NC(=O)C(=O)N2CCCC2)c1	60	?	?	-8%	-6%
Cn1cc(C(=O)c2ccccc2)cc1-c1nc2ccccc2n1C	-20	?	18µM*	-6%	-12%
CCOC(=O)c1cc(C)n(CC2CCC(C(=O)Nc3ccc(C(=O)OC)cc3)CC2)c1C (stereo not given)	.	23µM*	18µM*	.	.
CC1=C(C(=O)OCc2ccc(C)cc2)C(c2ccc(O)c([N+](=O)[O-])c2)NC(=O)N1 (stereo not given)	22	-22%	?	2%	12%
CN(C)c1ncc2nc(-c3ccccc3)c(=O)n(-c3ccccc3)c2n1	.	6%	9%	.	.
O=S(=O)(Nc1ccc(-c2ccc(N3CCCCCC3)nn2)cc1)c1ccc(C(F)(F)F)cc1	.	12µM*	?	.	.
CCCNC(=O)c1ccc2c(=O)c(O)c(-c3ccsc3)[nH]c2c1	97	?	18µM*	-24%	-25%
O=C(CN1CCOCC1)Nc1ccc(Cl)c(Cl)c1	28	-5%	-6%	1%	0%
O=C1[C@H]2[C@@H](c3ccccc3)N[C@]3(CCCN(CC4CCCCC4)C3=O)[C@H]2C(=O)N1Cc1ccccc1	-19	?	?	3%	-3%
COc1cccc(-c2cc(C(=O)Nc3cc(OC)c(OC)c(OC)c3)on2)c1	.	5.8µM*	2.9µM*	.	.
Cc1cc(F)ccc1-c1cc(C(=O)NCc2cc(C(F)(F)F)cc(C(F)(F)F)c2)[nH]n1	20	-21%	-23%	?	8%
OCCNc1nc(-c2cccs2)nc2ccccc12	.	11%	-16%	-5%	-5%
CCOc1ccc(/C=N/Nc2cc(=O)n(C)c(=O)n2C)cc1	14	5%	?	4%	6%
CCN(CC)c1nc2c(c(=O)n(C)c(=O)n2C)n1CCCc1ccccc1	23	21µM*	23µM*	-2%	1%
CCC(C)NC(=O)C1=CC(c2ccc3c(c2)OCO3)=NS(=O)(=O)N1C (stereo not given)	.	8%	-13%	.	.
CC(=O)c1ccc(Nc2nc(C(N)C3CCCCC3)cs2)cc1 (stereo not given)	.	13µM*	12µM*	?	-13%
